Test results as given in publication PMC5700166.

Key:
Assay in all cases: protein-binding microarray (PBM); PBM: ~300 nM protein, 6 mM HEPES pH 7.8, 80 mM KCl, 0.5 mM EDTA, 0.5 mM EGTA, 6% glycerol, 35 ng/ul poly-dIdC, 1% milk, 1 h, room temperature; Ap Aiptasia and Nv Nematostella (sea anemones) / Co Capsaspora / Aq Amphimedon (sponge) / Dm Drosophila / Hu human; RHD is the Rel homology domain; high values mean tight binding
Conditions in all cases: dsDNA, one strand shown
GST-Ap-NF-kB RHD = molecular target: T1, GST-Ap-NF-kB RHD (Exaiptasia pallida (Aiptasia), UniProt A0A913YAJ5 2-422)
T1 sequence: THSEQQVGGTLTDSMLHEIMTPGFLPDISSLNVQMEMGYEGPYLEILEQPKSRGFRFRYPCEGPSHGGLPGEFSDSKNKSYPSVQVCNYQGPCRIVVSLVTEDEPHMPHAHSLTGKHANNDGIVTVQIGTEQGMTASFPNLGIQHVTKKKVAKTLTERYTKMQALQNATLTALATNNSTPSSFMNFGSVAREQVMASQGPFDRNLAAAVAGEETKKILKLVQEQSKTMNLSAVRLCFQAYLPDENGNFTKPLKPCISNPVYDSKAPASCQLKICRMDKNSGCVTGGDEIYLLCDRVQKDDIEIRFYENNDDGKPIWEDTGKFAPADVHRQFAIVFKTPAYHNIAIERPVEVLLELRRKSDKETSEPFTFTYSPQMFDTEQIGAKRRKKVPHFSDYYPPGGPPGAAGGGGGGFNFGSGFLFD

[1] = molecular target: T2, GST-Nv-NF-kB (Cys allele) (Nematostella vectensis, UniProt E5G601 2-411)
T2 sequence: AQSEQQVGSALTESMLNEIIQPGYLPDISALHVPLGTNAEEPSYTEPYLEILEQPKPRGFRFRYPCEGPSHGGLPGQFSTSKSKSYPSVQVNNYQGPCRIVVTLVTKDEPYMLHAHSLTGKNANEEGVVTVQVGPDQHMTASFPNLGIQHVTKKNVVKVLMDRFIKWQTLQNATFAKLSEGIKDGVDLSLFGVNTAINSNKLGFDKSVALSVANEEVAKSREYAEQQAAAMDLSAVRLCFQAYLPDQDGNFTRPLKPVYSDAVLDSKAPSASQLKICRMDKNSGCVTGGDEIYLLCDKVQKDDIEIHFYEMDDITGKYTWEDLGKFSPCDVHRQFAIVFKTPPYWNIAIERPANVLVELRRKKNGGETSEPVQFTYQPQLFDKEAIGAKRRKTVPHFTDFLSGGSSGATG

GST-Co-NF-kB = molecular target: T3, GST-Co-NF-kB (Capsaspora owczarzaki, UniProt F1ARL5 200-546)
T3 sequence: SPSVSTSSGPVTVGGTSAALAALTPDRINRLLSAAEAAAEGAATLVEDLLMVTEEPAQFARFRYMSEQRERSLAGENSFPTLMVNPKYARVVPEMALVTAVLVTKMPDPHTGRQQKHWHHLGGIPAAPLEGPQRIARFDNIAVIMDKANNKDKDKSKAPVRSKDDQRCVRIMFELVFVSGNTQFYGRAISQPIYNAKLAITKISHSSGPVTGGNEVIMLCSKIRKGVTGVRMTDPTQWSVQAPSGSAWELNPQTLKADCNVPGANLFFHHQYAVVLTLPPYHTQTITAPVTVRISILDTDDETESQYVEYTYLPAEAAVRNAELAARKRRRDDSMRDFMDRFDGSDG

GST-Dm-Relish = molecular target: T4, GST-Dm-Relish (Drosophila melanogaster, UniProt Q94527 99-473)
T4 sequence: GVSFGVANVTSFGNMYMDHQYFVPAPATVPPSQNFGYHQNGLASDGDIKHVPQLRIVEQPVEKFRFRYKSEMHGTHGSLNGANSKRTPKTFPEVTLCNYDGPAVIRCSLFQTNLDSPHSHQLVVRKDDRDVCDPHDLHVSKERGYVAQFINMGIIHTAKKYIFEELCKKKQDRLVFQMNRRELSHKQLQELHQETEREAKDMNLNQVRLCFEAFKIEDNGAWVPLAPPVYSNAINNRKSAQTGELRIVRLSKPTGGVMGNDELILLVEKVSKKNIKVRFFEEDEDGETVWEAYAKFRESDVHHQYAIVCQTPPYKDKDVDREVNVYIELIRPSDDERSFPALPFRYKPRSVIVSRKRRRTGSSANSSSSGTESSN

GST-Aq-NF-kB = molecular target: T5, GST-Aq-NF-kB (Amphimedon queenslandica, UniProt A9Y5G7 2-389)
T5 sequence: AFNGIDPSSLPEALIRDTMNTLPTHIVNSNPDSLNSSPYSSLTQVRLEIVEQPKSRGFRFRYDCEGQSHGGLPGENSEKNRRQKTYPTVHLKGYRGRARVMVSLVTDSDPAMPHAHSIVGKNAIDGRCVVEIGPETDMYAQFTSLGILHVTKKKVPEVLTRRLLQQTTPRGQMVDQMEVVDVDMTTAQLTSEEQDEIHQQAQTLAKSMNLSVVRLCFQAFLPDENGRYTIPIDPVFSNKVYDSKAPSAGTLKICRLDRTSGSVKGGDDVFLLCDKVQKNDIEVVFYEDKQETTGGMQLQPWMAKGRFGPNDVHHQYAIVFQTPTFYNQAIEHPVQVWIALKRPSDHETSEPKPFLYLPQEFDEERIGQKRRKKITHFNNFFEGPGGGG

GST-Hu-p50 = GST-Hu-p50 (Homo sapiens, UniProt P19838 7-356)
GST-Hu-p50, sequence (P19838 7-356): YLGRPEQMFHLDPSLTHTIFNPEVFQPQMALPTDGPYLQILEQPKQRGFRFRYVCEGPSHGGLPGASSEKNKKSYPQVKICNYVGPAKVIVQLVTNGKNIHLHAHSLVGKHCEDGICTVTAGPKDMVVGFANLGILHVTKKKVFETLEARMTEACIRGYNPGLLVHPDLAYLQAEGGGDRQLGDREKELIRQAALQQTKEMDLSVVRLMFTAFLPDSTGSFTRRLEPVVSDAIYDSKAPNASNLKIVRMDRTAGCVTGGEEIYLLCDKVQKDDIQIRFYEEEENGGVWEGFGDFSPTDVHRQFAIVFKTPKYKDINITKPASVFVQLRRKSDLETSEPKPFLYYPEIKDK

Row | Sequence | binding signal (GST-Ap-NF-kB RHD) | binding signal [1] | binding signal (GST-Co-NF-kB) | binding signal (GST-Dm-Relish) | binding signal (GST-Aq-NF-kB) | binding signal (GST-Hu-p50)
1 | CCGATTAACATCAAAAGCCCCCTTGATGTTAATCGGGTCTTGATTCGCTTGACGCTGCTG | 6.3 z-score | 6.73 z-score | 1.89 z-score | 7.9 z-score | 6.88 z-score | 6.5 z-score
2 | CCGATTAACATCAAGGGGGGTTATGATGTTAATCGGGTCTTGATTCGCTTGACGCTGCTG | 5.81 z-score | 4.63 z-score | 3.05 z-score | 7.12 z-score | 5.77 z-score | 5.59 z-score
3 | CCGATTAACATCACCGAACCCCCTGATGTTAATCGGGTCTTGATTCGCTTGACGCTGCTG | 5.86 z-score | 3.55 z-score | 2.04 z-score | 4.86 z-score | 3.82 z-score | 5.57 z-score
4 | CCGATTAACATCAAAAATGCCCCTGATGTTAATCGGGTCTTGATTCGCTTGACGCTGCTG | 4.41 z-score | 6.79 z-score | 2.95 z-score | 5.68 z-score | 6.07 z-score | 5.92 z-score
5 | CCGATTAACATCAGGGGGTGGAATGATGTTAATCGGGTCTTGATTCGCTTGACGCTGCTG | 3.47 z-score | 3.19 z-score | 4.5 z-score | 2.66 z-score | 3.65 z-score | 4.42 z-score
6 | CCGATTAACATCAAAGAGTCCCCTGATGTTAATCGGGTCTTGATTCGCTTGACGCTGCTG | 6.56 z-score | 6.17 z-score | 3.49 z-score | 6.3 z-score | 5.8 z-score | 5.88 z-score
7 | CCGATTAACATCACAAATACCCCTGATGTTAATCGGGTCTTGATTCGCTTGACGCTGCTG | 5.46 z-score | 4.42 z-score | 4.04 z-score | 3.75 z-score | 4.3 z-score | 5.3 z-score
8 | CCGATTAACATCAAATTTACCCCTGATGTTAATCGGGTCTTGATTCGCTTGACGCTGCTG | 3.29 z-score | 3.57 z-score | 8.25 z-score | 3.85 z-score | 4.53 z-score | 4.09 z-score
9 | CCGATTAACATCAAACTCCCCCGTGATGTTAATCGGGTCTTGATTCGCTTGACGCTGCTG | 6.89 z-score | 5.44 z-score | 7.66 z-score | 5.92 z-score | 5.84 z-score | 6.48 z-score
10 | CCGATTAACATCAGGCGTTCCCCTGATGTTAATCGGGTCTTGATTCGCTTGACGCTGCTG | 5.26 z-score | 6.01 z-score | 3.98 z-score | 6.34 z-score | 5.53 z-score | 4.27 z-score
11 | CCGATTAACATCAGGGCTCCCCATGATGTTAATCGGGTCTTGATTCGCTTGACGCTGCTG | 2.59 z-score | 1.32 z-score | 2.03 z-score | 3.88 z-score | 2.46 z-score | 1.51 z-score
12 | CCGATTAACATCAAGGAGTCCCCTGATGTTAATCGGGTCTTGATTCGCTTGACGCTGCTG | 7.69 z-score | 5.61 z-score | 3.12 z-score | 8.59 z-score | 5.54 z-score | 5.86 z-score
13 | CCGATTAACATCAGGGAAACTTATGATGTTAATCGGGTCTTGATTCGCTTGACGCTGCTG | 3.98 z-score | 6.28 z-score | 5.54 z-score | 2.25 z-score | 6.43 z-score | 4.53 z-score
14 | CCGATTAACATCAAAACACCCCTTGATGTTAATCGGGTCTTGATTCGCTTGACGCTGCTG | 3.63 z-score | 2.54 z-score | 2 z-score | 4.19 z-score | 4.03 z-score | 4.32 z-score
15 | CCGATTAACATCAGGGACTTTAATGATGTTAATCGGGTCTTGATTCGCTTGACGCTGCTG | 4.47 z-score | 5.92 z-score | 1.03 z-score | 5.04 z-score | 5.12 z-score | 5.02 z-score
16 | CCGATTAACATCAAAGCACCCCCTGATGTTAATCGGGTCTTGATTCGCTTGACGCTGCTG | 4.9 z-score | 3.86 z-score | 3.63 z-score | 3.26 z-score | 4.36 z-score | 4.35 z-score
17 | CCGATTAACATCACCAAACCCCCTGATGTTAATCGGGTCTTGATTCGCTTGACGCTGCTG | 6.25 z-score | 4.31 z-score | 2.03 z-score | 5.55 z-score | 4.31 z-score | 6.3 z-score
18 | CCGATTAACATCAAACAGTCCCCTGATGTTAATCGGGTCTTGATTCGCTTGACGCTGCTG | 5.58 z-score | 5.6 z-score | 2.54 z-score | 3.49 z-score | 5.66 z-score | 4.54 z-score
19 | CCGATTAACATCACGAAAACCCCTGATGTTAATCGGGTCTTGATTCGCTTGACGCTGCTG | 6.45 z-score | 5.36 z-score | 2.45 z-score | 7.06 z-score | 5.3 z-score | 6.06 z-score
20 | CCGATTAACATCAGAAATACCCATGATGTTAATCGGGTCTTGATTCGCTTGACGCTGCTG | 4.24 z-score | 5.32 z-score | 1.74 z-score | 3 z-score | 4.73 z-score | 5.12 z-score
21 | CCGATTAACATCAGGATATCCCCTGATGTTAATCGGGTCTTGATTCGCTTGACGCTGCTG | 8.1 z-score | 7.01 z-score | 3.66 z-score | 7.25 z-score | 7.17 z-score | 5.46 z-score
22 | CCGATTAACATCAAAAAACCCCATGATGTTAATCGGGTCTTGATTCGCTTGACGCTGCTG | 6.53 z-score | 7.08 z-score | 2.59 z-score | 9.52 z-score | 6.77 z-score | 6.62 z-score
23 | CCGATTAACATCATGTATGCCCCTGATGTTAATCGGGTCTTGATTCGCTTGACGCTGCTG | 1.68 z-score | 1.71 z-score | 1.24 z-score | 1.12 z-score | 2.51 z-score | 1.27 z-score
24 | CCGATTAACATCAGGAGTGCCCCTGATGTTAATCGGGTCTTGATTCGCTTGACGCTGCTG | 2.63 z-score | 2.03 z-score | 1.41 z-score | 2.25 z-score | 5 z-score | 2.25 z-score
25 | CCGATTAACATCAGAAATGCCCCTGATGTTAATCGGGTCTTGATTCGCTTGACGCTGCTG | 4.03 z-score | 5.61 z-score | 1.98 z-score | 4.09 z-score | 5.32 z-score | 5.55 z-score
